Records with an inconclusive call do not appear. Active and inactive are the calls of the source. Unless noted, calls come from the whole dose curve.
What was measured:
[1] = Nuclear factor erythroid 2-related factor 2/antioxidant responsive element (Nrf2/ARE) small molecule agonists: qHTS cell viability counter screen in human keratinocytes (AID 1919968; active = well fitted curve in the direction sought with a large enough effect in the repeat runs; an effect the other way counts as inactive or inconclusive; note: nearly all actives have a fitted effect of over 55% in size)
Outline: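 Cells of the KeratinoSens line were plated at 1,500 per well and left for 5 h before compound transfer from DMSO stocks. After a 23 h incubation (37 C, 5% CO2), CellTiter-Fluor was added. Signal was taken as fluorescence intensity 1 h later.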

[2] = Nuclear factor erythroid 2-related factor 2/antioxidant responsive element (Nrf2/ARE) small molecule agonists: luciferase reporter gene qHTS assay in human keratinocytes (AID 1919969); note: nearly all actives have a fitted effect of over 35% in size
[3] = target: Gonadotropin-releasing hormone receptor (Homo sapiens) (UniProt P30968); assay: Human gonadotropin-releasing hormone receptor (GnRHR) small molecule agonists, calcium flux assay in GnRHR-HEK293 cells (AID 1920063); note: nearly all actives have a fitted effect of over 35% in size
Sequence of Gonadotropin-releasing hormone receptor (Homo sapiens) (P30968 whole entry, looked up): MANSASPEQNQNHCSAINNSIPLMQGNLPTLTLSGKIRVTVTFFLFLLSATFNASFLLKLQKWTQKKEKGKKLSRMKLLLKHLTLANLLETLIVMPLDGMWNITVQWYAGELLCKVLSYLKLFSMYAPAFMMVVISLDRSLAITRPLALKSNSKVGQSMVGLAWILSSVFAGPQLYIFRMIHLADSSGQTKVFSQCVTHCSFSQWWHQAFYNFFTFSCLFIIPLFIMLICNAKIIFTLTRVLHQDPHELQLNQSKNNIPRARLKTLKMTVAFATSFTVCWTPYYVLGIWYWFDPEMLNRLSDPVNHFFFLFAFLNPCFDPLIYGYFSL
Outline: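 Compounds dissolved in DMSO are pin-transferred onto dye-loaded GnRHR-HEK293 cells, which were seeded 18 h before at 37 C/5% CO2. Calcium signal is read as fluorescence intensity at 1 s intervals for 3 min.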

[4] = target: KiSS-1 receptor (Homo sapiens) (UniProt Q969F8); assay: Human kisspeptin (KISS1R) small molecule agonists, calcium flux assay in KISS1R-HEK293 cells (AID 1920064; active = well fitted curve in the direction sought with a large enough effect in the repeat runs; an effect the other way counts as inactive or inconclusive)
Sequence of KiSS-1 receptor (Homo sapiens) (Q969F8 whole entry, looked up): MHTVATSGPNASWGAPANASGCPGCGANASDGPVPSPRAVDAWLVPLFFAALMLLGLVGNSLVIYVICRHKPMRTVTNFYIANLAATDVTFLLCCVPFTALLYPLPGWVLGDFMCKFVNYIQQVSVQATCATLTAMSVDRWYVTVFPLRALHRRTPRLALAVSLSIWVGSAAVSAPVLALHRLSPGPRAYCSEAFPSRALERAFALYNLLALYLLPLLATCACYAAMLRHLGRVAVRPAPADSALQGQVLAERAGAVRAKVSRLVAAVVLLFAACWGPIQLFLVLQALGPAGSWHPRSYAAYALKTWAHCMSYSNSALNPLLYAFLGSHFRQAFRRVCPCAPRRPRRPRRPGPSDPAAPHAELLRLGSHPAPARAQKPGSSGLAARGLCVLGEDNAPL
Outline: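 Cell line: HEK293, stable human KISS1R. Dye loading 1 h at 37 C after 18 h culture. Read: kinetic fluorescence, 480/540 nm, 3 min at 1 s intervals.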

[5] = p53 small molecule agonists, cell-based qHTS assay with human liver microsomes (AID 1963577);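 note: p53 response element beta-lactamase reporter cells with liver microsomes plus NADPH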
Outline: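 Steps: plate p53RE-bla cells, incubate 5 h at 37 C; add compound in DMSO; add microsomes (0.5 mg/mL final) and NADPH (0.5 mg/mL final); incubate 16 h at 37 C; add LiveBLAzer, 2 h RT; read fluorescence.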

[6] = p53 small molecule agonists, cell-based qHTS assay with rat liver microsomes (AID 1963578)
Outline: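 Metabolic activation is supplied by rat liver microsomes with NADPH (each 0.5 mg/mL final). p53RE-bla cells incubate with compound 16 h at 37 C; reporter activity is measured by LiveBLAzer fluorescence.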

[7] = p53 small molecule agonists, cell-based qHTS assay with human liver microsomes: qHTS cell viability counter screen (AID 1963579); note: nearly all actives have a fitted effect of over 45% in size
Outline: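 After the 460/530 nm beta-lactamase read, CellTiter-Glo was added to the same wells and luminescence measured after 30 min at room temperature, giving viability of p53RE-bla cells treated 16 h with compounds plus microsomes and NADPH.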

[8] = p53 small molecule agonists, cell-based qHTS assay with rat liver microsomes: qHTS cell viability counter screen (AID 1963580); note: nearly all actives have a fitted effect of over 45% in size
Outline: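 Luminescent ATP readout (CellTiter-Glo, 30 min at room temperature) reports viability of p53RE-bla HCT-116 cells after 16 h at 37 C with test compounds under metabolic activation by rat liver microsomes and NADPH at 0.5 mg/mL final each.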

[9] = p53 small molecule agonists, cell-based qHTS assay: qHTS cell viability counter screen (AID 1963581); note: nearly all actives have a fitted effect of over 45% in size
Outline: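 ATP content measured by luminescence in HCT-116 p53RE-bla cells treated 16 h at 37 C, same wells as the reporter screen.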

[10] = p53 small molecule agonists, cell-based qHTS assay (AID 1963582; active = well fitted activation curve with a large enough effect in the signal ratio in the repeat runs, not every such curve was filed as active; the % refers to the signal ratio)
Outline: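 16 h compound exposure (37 C) of p53 response element–bla cells, preceded by 5 h recovery at 37 C/5% CO2; read-out via LiveBLAzer B/G FRET substrate, 2 h RT, fluorescence intensity.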

[11] = target: 5-hydroxytryptamine receptor 2A (Homo sapiens) (UniProt P28223); assay: 5-hydroxytryptamine receptor 2A (HTR2A) small molecule antagonists, cell-based qHTS assay (AID 1963586); note: nearly all actives have a fitted effect of over 45% in size
Sequence of 5-hydroxytryptamine receptor 2A (Homo sapiens) (P28223 whole entry, looked up): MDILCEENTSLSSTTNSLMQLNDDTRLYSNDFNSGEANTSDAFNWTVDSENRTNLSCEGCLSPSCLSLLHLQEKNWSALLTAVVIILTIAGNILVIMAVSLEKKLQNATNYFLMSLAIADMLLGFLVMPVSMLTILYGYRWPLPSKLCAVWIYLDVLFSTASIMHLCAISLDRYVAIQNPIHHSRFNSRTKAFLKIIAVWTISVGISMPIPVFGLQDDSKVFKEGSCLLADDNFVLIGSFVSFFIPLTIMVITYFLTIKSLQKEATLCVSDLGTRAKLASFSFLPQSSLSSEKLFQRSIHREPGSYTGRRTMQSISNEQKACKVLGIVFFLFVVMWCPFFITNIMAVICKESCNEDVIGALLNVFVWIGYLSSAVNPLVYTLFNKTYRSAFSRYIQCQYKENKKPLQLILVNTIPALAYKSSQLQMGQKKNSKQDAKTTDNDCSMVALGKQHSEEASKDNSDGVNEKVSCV
Outline: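 CHO cells stably expressing human HTR2A were plated for 18 h at 37 C, then loaded with calcium dye for 1 h. Compounds were preincubated 5 min at room temperature before DOI (4 nM solution) was added. Kinetic fluorescence was read for 3 min.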

[12] = target: 5-hydroxytryptamine receptor 2A (Homo sapiens) (UniProt P28223); assay: 5-hydroxytryptamine receptor 2A (HTR2A) small molecule agonists, cell-based qHTS assay (AID 1963587); note: nearly all actives have a fitted effect of over 30% in size
Outline: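 HTR2A-CHO cells, plated 18 h at 37 C/5% CO2, dye-loaded 1 h at 37 C; compounds in DMSO added by pin tool (agonist mode). Intracellular calcium flux read as kinetic fluorescence on FDSS over 2 min at 1 s intervals.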

[13] = target: Muscarinic acetylcholine receptor M1 (Homo sapiens) (UniProt P11229); assay: Cholinergic receptor muscarinic 1 (CHRM1) small molecule agonists, cell-based qHTS assay (AID 1963589); note: nearly all actives have a fitted effect of over 35% in size
Sequence of Muscarinic acetylcholine receptor M1 (Homo sapiens) (P11229 whole entry, looked up): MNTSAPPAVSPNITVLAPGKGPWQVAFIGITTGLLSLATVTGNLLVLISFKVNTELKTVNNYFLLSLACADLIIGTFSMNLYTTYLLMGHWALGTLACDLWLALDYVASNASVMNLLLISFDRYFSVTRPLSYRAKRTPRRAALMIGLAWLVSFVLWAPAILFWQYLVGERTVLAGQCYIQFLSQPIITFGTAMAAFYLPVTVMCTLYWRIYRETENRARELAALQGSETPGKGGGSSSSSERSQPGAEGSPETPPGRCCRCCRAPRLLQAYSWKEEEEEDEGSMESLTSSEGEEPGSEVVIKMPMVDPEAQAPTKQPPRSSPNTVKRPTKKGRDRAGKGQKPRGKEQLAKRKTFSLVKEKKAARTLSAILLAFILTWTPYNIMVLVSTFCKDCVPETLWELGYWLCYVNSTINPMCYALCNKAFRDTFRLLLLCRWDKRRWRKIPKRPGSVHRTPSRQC
Outline: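 Homogeneous fluorescence calcium flux, agonist mode. Human M1-expressing CHO cells; compound dosed at 15 concentrations, three independent runs; signal sampled every 1 sec.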

[14] = cAMP Responsive Elements (CRE) small molecule agonists, cell-based qHTS assay (AID 1963590)
Outline: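 HEK 293T cells stably bearing CRE-bla were plated at 2,000 cells per well and rested 18 h. Compounds, positive controls or DMSO were added for 3 h at 37 C. LiveBLAzer B/G substrate was then loaded for 2 h at room temperature.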

[15] = target: Beta-2 adrenergic receptor (Homo sapiens) (UniProt P07550); assay: Adrenergic beta2 receptor (ADRB2) small molecule antagonists, cell-based qHTS assay (AID 1963592); note: nearly all actives have a fitted effect of over 50% in size; note: potency is the fitted concentration of half-maximal effect; for activity change, negative = inhibition: series mostly up to about 92 µM
Sequence of Beta-2 adrenergic receptor (Homo sapiens) (P07550 whole entry, looked up): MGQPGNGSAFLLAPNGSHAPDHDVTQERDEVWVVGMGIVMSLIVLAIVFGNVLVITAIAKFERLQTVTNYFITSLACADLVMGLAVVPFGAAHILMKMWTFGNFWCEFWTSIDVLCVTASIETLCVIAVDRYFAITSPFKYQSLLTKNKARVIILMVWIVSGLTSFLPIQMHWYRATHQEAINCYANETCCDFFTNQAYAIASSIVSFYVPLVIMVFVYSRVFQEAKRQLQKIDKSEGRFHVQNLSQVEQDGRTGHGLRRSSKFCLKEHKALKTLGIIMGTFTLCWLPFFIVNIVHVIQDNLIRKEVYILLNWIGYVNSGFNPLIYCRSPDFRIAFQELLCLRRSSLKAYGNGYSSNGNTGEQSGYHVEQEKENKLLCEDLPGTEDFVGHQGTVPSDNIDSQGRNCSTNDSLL
Outline: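 Assay format: CHO-ADRB2 cells, 18-20hr seeding at 37C/5% CO2, then compound plus 1nM isoproterenol agonist mix for 0.5hr RT. Homogeneous time-resolved fluorescence cAMP detection after 1hr, expressed as 665/615 nm ratio.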

[16] = target: D(2) dopamine receptor (Homo sapiens) (UniProt P14416); assay: Dopamine D2 receptor (DRD2) small molecule antagonists, cell-based qHTS assay (AID 1963595; active = well fitted inhibition curve with a large enough effect in the signal ratio in the repeat runs, with a control signal flat; the % refers to the signal ratio; note: potency is the fitted concentration of half-maximal effect)
Sequence of D(2) dopamine receptor (Homo sapiens) (P14416 whole entry, looked up): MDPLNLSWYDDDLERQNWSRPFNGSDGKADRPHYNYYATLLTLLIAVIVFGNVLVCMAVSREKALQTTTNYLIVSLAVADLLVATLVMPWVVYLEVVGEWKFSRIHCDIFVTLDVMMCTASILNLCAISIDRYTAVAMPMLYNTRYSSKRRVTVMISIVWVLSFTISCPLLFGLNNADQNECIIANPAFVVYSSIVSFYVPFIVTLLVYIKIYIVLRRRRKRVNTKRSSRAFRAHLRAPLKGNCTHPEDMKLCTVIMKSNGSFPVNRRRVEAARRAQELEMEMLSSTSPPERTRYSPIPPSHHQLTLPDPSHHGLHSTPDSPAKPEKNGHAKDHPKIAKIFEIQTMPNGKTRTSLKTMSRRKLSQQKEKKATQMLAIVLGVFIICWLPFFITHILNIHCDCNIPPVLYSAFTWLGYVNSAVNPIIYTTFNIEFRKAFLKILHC
Outline: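 DRD2-HEK293; 0.1 mM Ro20-1724; cpd 10 min RT; NKH477 200 nM + quinpirole 12 nM, 30 min RT; HTRF cAMP (cAMP-d2/anti-cAMP cryptate), 665/620 nm ratio after 1 h.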

[17] = target: Muscarinic acetylcholine receptor M1 (Homo sapiens) (UniProt P11229); assay: Cholinergic receptor muscarinic 1 (CHRM1) small molecule antagonists, cell-based qHTS assay (AID 1963588); note: nearly all actives have a fitted effect of over 40% in size; note: potency is the fitted concentration of half-maximal effect
Outline: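 Compounds were tested at 15 concentrations in three independent runs. Dye-loaded CHRM1-CHO cells were exposed 5 min at room temperature before stimulation by acetylcholine added at 50nM. Intracellular calcium was read kinetically on FDSS for 3 min.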

[18] = cAMP Responsive Elements (CRE) small molecule antagonists, cell-based qHTS assay (AID 1963591; active = well fitted inhibition curve with a large enough effect in the signal ratio in the repeat runs, not every such curve was filed as active; the % refers to the signal ratio)
Outline: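 First, CRE-bla HEK293T cells settled 18 h at 37 C. Next, compound and 0.25 uM final NKH477 were applied for 3 h. Last, LiveBLAzer B/G substrate was loaded for 2 h at room temperature.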

[19] = target: D(2) dopamine receptor (Homo sapiens) (UniProt P14416); assay: Dopamine D2 receptor (DRD2) small molecule agonists, cell-based qHTS assay (AID 1963594); note: nearly all actives have a fitted effect of over 35% in size
Outline: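 HEK293 cells stably expressing DRD2 were cultured 24 h at 37 C, then given Ro20-1724 (0.1 mM final) and compounds for 10 min at room temperature. NKH477 (200nM) was then added for 30 min. cAMP was read by HTRF.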
% is set by controls: 0 for no effect and ±100 for the full control effect.

O=S1(=O)c2cccc3cccc(c23)N1CCCN1CCN(c2ccc(F)cc2)CC1
inactive: Potency [1] | Potency [2] | Potency [3] | outcome [4] | Potency [5] | Potency [6] | Potency [7] | Potency [8] | Potency [9] | Potency [10] | Potency [11] | Potency [12] | Potency [13] | Potency [14] | Potency [16]
active: Potency [15] 33.5 µM

CC(=O)OC1CCC(C(C)(C)C)CC1 (stereo not drawn)
inactive: Potency [1] | Potency [2] | Potency [3] | outcome [4] | Potency [5] | Potency [6] | Potency [7] | Potency [8] | Potency [10] | Potency [12] | Potency [17] | Potency [13] | Potency [14] | Potency [18] | Potency [15] | Potency [19] | Potency [16]

COc1ccc(-n2nc(C(F)F)cc2-c2ccc(S(C)=O)cc2)cc1 (stereo not drawn)
inactive: Potency [1] | Potency [2] | Potency [3] | outcome [4] | Potency [5] | Potency [6] | Potency [7] | Potency [8] | Potency [9] | Potency [10] | Potency [11] | Potency [12] | Potency [17] | Potency [15] | Potency [16]

C1COC(NC(C2CC2)C2CC2)=N1
inactive: Potency [1] | Potency [2] | Potency [3] | outcome [4] | Potency [5] | Potency [6] | Potency [7] | Potency [8] | Potency [9] | Potency [10] | Potency [12] | Potency [17] | Potency [13] | Potency [14] | Potency [15] | Potency [19] | Potency [16]

C[C@H](O)C(=O)Nc1c(I)c(C(=O)NC(CO)CO)c(I)c(C(=O)NC(CO)CO)c1I
inactive: Potency [1] | Potency [2] | Potency [3] | outcome [4] | Potency [5] | Potency [6] | Potency [7] | Potency [8] | Potency [9] | Potency [10] | Potency [11] | Potency [12] | Potency [17] | Potency [14] | Potency [18] | Potency [15] | Potency [19]

COc1cc2c(cc1OC)-c1cc3ccc(OC)c(OC)c3c[n+]1CC2
inactive: Potency [1] | Potency [2] | Potency [3] | outcome [4] | Potency [5] | Potency [6] | Potency [7] | Potency [8] | Potency [9] | Potency [10] | Potency [12] | Potency [17] | Potency [13] | Potency [18]

Cc1nc2n(c(=O)c1CCN1CCC(c3noc4cc(F)ccc34)CC1)CCC[C@H]2O
inactive: activity change, negative = cytotoxicity [1] 0.553% [at 19 µM] | activity, positive = activation [2] 1.67% [at 19 µM] | activity change [3] -1.01% [at 11.8 µM, hits give high values] | activation [4] 2.67% [at 15.8 µM] | activation [5] -1.61% [at 13.5 µM] | activation [6] -1.62% [at 13.6 µM] | activity change, negative = cytotoxicity [7] -2.44% [at 13.5 µM] | activity change, negative = cytotoxicity [8] 3.38% [at 13.5 µM] | activity change, negative = cytotoxicity [9] -16.9% [at 13.5 µM] | activation [10] -2.71% [at 13.5 µM] | activation [12] -9.85% [at 15.9 µM] | activation [13] -0.822% [at 15.8 µM] | activation [14] -1.39% [at 19 µM] | activity change, negative = inhibition [15] -0.824% [at 19 µM] | activation [19] -27% [at 19 µM]
active: Potency [17] 4.48 µM | Potency [16] 0.0326 µM
